From the supplement of paper PMC3334620
Whole data set: some 33,000 sequences, median “E-score (-0.5 to 0.5)” near -0.017, cut for the highest 2% near 0.3. This excerpt belongs to a sample that is enriched for the highest values.

biological target: T1, Sut1 (UniProt P53032); test: PBM E-score (8-mer binding enrichment) (E-score (-0.5 to 0.5)); higher = stronger / more preferred TF binding; details: protein concentration: 200 nM; construct: GST-full length
T1 sequence: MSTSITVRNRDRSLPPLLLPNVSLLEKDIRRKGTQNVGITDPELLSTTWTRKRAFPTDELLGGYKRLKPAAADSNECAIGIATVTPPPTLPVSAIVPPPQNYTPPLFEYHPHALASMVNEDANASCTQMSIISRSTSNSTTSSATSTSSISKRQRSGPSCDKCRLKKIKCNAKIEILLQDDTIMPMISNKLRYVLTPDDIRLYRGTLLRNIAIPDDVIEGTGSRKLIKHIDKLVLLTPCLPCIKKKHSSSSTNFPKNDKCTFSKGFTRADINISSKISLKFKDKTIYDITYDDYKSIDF
Method in brief: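 Each ungapped eight-base word and its reverse complement, pooled, received an E-score from the Universal PBM Analysis Suite. Underlying scans, normalised with masliner, recorded fluorescent anti-GST bound to GST-tagged yeast transcription factors. These were applied at about 100-200 nM to universal all-10-mer Agilent arrays double-stranded by primer extension.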

Row | Sequence | PBM E-score
1 | CCCGAAGA | -0.0672
2 | AATAATTC | 0.268
3 | AAGTTGCG | 0.108
4 | TATAAAAA | 0.318
5 | CACCGGTC | -0.223
6 | GGCCGGTA | 0.0132
7 | TAGTTAGA | 0.169
8 | TGGCAGAA | -0.0838
9 | TTCCGAAA | 0.291
10 | AAGAAATT | 0.313
11 | AGGCTCCG | 0.357
12 | ATTATAAT | 0.378
13 | AATTATTG | 0.173
14 | ACTTCTCA | -0.033
15 | TAGTCGGA | 0.317
16 | GCCCGGGC | -0.0214
17 | GCTCCGAC | 0.267
18 | CGGCCACC | -0.0332
19 | ATCCCGGG | -0.07
20 | AAATTCCC | -0.245
21 | CAGCATTC | -0.193
22 | ACTTCAAG | 0.0849
23 | GATATATC | 0.183
24 | TGTCCTAA | -0.0608
25 | ACGGAAAC | 0.0512

Row | Sequence | PBM E-score
26 | ACCGTAGA | 0.0336
27 | CCCAACGC | -0.103
28 | CCCTCGAC | -0.327
29 | AGTTTACA | 0.106
30 | ACTCCGTC | 0.48
31 | ATTATATC | 0.262
32 | ATTTGCTC | 0.141
33 | GTAACGCA | 0.021
34 | TAACCGGA | 0.332
35 | AAATTATC | 0.281
36 | GGATAAAA | 0.252
37 | CCAGGATC | -0.201
38 | AAGTTGTA | 0.0914
39 | ACCTCCGG | 0.322
40 | AGTTAAAG | 0.0654
41 | ATTATAAA | 0.275
42 | ACCCAAAT | 0.00677
43 | AGTCCGTA | 0.445
44 | ACCGGAGT | 0.492
45 | AACTTGCG | -0.0193
46 | AATCGCCA | -0.0545
47 | AACCCGGA | 0.333
48 | AAGAAGGA | 0.0609
49 | AGTCCGGC | 0.467
50 | CTTTTGTA | 0.259

Row | Sequence | PBM E-score
51 | CGTACTCA | 0.0162
52 | GTGACGAA | -0.0161
53 | CCGACCCA | 0.0491
54 | CTCTCCCC | -0.259
55 | ACCCTGGG | -0.279
56 | GTACAAAC | 0.0652
57 | AATTTACC | 0.143
58 | CTTCTCTC | -0.0216
59 | GAAGTTTA | 0.319
60 | GGAGCGTA | 0.0804
61 | GAATTGGA | 0.0498
62 | AGGAAAGG | -0.294
63 | AGGGCCCG | -0.184
64 | ATGCACGG | -0.114
65 | AGATTGCC | -0.043
66 | AGCTCCAC | -0.0851
67 | ATGCGGAG | 0.259
68 | ATATTAAA | 0.37
69 | ACGGAGTG | 0.42
70 | AGGCTCCA | -0.178
71 | ATTTAACC | 0.154
72 | GGACATCC | 0.0309
73 | CTCATAGC | -0.0832
74 | CAAGCAAC | -0.124
75 | CGATGCTC | 0.156

Row | Sequence | PBM E-score
76 | CAAAGTAC | 0.0285
77 | TGGACTAA | -0.104
78 | TATTCCGA | 0.321
79 | AAAATAGC | 0.0485
80 | AATCTCCT | 0.147
81 | GTAATAAA | 0.284
82 | GACTGGGC | -0.0754
83 | AATCCGTC | 0.0795
84 | CGGACCTC | 0.411
85 | TCGAACAA | 0.102
86 | AGACTCAA | -0.0327
87 | CTGAGCTC | 0.119
88 | AGGCAGGC | -0.208
89 | ATTTTGTG | 0.239
90 | GATCCGAA | 0.26
91 | GTAGACAA | 0.157
92 | CCCTGGGC | -0.324
93 | ATCCGGCC | 0.135
94 | AGGAGCGA | -0.00713
95 | AGATGGCA | 0.0507
96 | CAGAGAAC | -0.299
97 | ACGTCCGG | 0.101
98 | CCCCGAGC | 0.163
99 | ATCCGAAA | 0.272
100 | ACCGGGAA | 0.145

Row | Sequence | PBM E-score
101 | AATATATT | 0.31
102 | CTTACTCA | -0.0535
103 | CCAAGGAG | -0.0556
104 | ACGGACGA | 0.1
105 | AGACCAAA | 0.026
106 | ATTTCGAC | 0.0327
107 | CATCCACC | -0.0255
108 | AGGATACT | -0.0531
109 | AAATTATT | 0.328
110 | AAATAATG | 0.297
111 | AACAATAC | 0.0474
112 | CACCCACG | -0.0788
113 | TAAATAGA | 0.0796
114 | GGCCGAGA | 0.0849
115 | TTATAAAA | 0.314
116 | GAACAGTC | 0.0217
117 | TGATATAA | 0.222
118 | TTACGGAA | 0.198
119 | CACAAACG | 0.127
120 | AGTCAAAC | -0.135
121 | GTTAATAA | 0.319
122 | AAACCGGT | -0.0411
123 | CTTAAAGA | 0.111
124 | CATAACGC | -0.00576
125 | GATAGTAC | -0.00235

Row | Sequence | PBM E-score
126 | CCATTCGG | 0.00649
127 | CACTATAA | -0.0412
128 | ACGCTAAC | -0.22
129 | AGGGGTAT | -0.217
130 | ATATAGAT | 0.272
131 | GTAGGAGA | -0.0911
132 | ATCCGCGA | -0.0287
133 | ACTCCGAC | 0.489
134 | CCAAACAC | -0.00595
135 | GATTCCGC | 0.0522
136 | AATAAGTC | 0.0835
137 | ATTGCAAT | 0.0774
138 | CGCTCCCA | -0.0881
139 | AAGAGACC | -0.0189
140 | GAAACTTA | 0.307
141 | GCATATCC | -0.196
142 | ATTTAATC | 0.307
143 | AGCTCCTC | -0.098
144 | GCTCCCCC | -0.444
145 | CGGGCCCG | 0.316
146 | ATTTTCGC | 0.0665
147 | GCCGAGCA | -0.305
148 | AGGTGTGG | -0.0561
149 | ATCCCAAT | 0.0805
150 | CAGCTGAA | -0.109

Row | Sequence | PBM E-score
151 | GGTCCGGA | 0.402
152 | ATAATTAG | 0.235
153 | GAGGAGTA | -0.0389
154 | CTCCCGAA | -0.0868
155 | GGTTTATA | 0.0479
156 | AGTCCGGA | 0.487
157 | GGCTCCGA | 0.338
158 | CGGACTTA | 0.492
159 | AGAGCACA | -0.0607
160 | CGGACATC | 0.406
161 | AGTCCGAT | 0.486
162 | AACTCTGT | -0.0734
163 | ACTCCTGC | 0.0597
164 | AAGGCTAA | 0.0404
165 | CCTTAAAA | 0.0539
166 | TACACTCA | 0.0601
167 | GGTAATAA | 0.188
168 | CGACATCA | 0.143
169 | GGACTTTA | 0.347
170 | TACAAATA | 0.303
171 | CCGGAACC | 0.185
172 | CAAACTAA | 0.276
